Columns and labels:
Assay in all cases: DAPPL (digital affinity profiling via proximity ligation, sequencing); 10 mM Tris-HCl pH 7.5, 50 mM NaCl, 1 mM DTT, 4% glycerol, room temperature, 30 min; GST-TFs on glutathione beads, 16-mer random dsDNA library, 0.1% formaldehyde crosslink after washing; high values mean tight binding
FLI1 = target: T1, FLI1 (Homo sapiens, UniProt Q01543 1-452); conditions: protein: recombinant; tags: N-terminal GST; dsDNA, one strand shown
T1 sequence: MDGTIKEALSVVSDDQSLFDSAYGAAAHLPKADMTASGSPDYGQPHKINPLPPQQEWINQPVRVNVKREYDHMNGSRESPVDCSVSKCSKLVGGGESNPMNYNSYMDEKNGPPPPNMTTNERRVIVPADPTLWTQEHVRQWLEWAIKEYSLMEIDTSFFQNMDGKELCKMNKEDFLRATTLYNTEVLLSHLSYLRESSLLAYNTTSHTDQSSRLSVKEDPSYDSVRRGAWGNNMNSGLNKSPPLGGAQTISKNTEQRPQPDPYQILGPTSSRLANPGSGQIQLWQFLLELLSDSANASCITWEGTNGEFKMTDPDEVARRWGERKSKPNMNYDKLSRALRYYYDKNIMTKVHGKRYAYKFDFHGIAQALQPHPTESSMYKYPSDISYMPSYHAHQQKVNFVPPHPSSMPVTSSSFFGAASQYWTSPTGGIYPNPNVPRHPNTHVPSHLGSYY
In short: (§1)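 GST fusions of human transcription factors were expressed in yeast and captured with glutathione beads. Once given DNA barcodes and pooled alongside a tag-only sample, they were incubated for 30 min at room temperature with 200 nmole of a random double-stranded 16-mer DNA library in Tris/NaCl/DTT/glycerol buffer, then washed, crosslinked (0.1% formaldehyde), proximity-ligated, PCR-amplified and sequenced on an Illumina NextSeq500. The binding signal of each hexamer is its read frequency for a factor divided by its frequency for the tag-only sample.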

ELK1 = target: T2, ELK1 (Homo sapiens, UniProt P19419 1-428); conditions: protein: recombinant; tags: N-terminal GST; dsDNA, one strand shown
T2 sequence: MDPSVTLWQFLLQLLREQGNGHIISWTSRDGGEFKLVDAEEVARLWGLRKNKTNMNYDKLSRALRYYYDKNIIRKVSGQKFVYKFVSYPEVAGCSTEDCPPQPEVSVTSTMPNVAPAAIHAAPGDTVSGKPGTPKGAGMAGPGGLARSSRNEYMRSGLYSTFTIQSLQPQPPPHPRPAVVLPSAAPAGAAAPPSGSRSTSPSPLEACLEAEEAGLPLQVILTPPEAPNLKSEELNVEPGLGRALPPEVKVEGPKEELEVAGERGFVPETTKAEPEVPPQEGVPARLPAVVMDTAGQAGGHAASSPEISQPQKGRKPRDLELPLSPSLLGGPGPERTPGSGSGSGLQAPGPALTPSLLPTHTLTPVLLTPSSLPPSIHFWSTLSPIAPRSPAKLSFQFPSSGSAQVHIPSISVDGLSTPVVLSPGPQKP
In short: as §1

GABPA = target: T3, GABPA (Homo sapiens, UniProt Q06546 1-454); conditions: protein: recombinant; tags: N-terminal GST; dsDNA, one strand shown
T3 sequence: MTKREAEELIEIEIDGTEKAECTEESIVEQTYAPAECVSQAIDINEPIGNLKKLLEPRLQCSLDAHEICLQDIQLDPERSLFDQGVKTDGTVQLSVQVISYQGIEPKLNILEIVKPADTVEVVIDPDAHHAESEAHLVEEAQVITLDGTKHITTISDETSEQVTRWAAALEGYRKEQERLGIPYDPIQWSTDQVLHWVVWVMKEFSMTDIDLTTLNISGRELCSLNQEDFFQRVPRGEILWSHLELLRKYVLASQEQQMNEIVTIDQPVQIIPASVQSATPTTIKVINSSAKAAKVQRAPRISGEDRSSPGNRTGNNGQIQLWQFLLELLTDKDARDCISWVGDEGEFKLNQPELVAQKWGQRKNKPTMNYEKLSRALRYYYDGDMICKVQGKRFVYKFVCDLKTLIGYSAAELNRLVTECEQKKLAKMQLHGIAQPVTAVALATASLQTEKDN
In short: as §1

ERG = target: T4, ERG (Homo sapiens, UniProt P11308 1-479); conditions: protein: recombinant; tags: N-terminal GST; dsDNA, one strand shown
T4 sequence: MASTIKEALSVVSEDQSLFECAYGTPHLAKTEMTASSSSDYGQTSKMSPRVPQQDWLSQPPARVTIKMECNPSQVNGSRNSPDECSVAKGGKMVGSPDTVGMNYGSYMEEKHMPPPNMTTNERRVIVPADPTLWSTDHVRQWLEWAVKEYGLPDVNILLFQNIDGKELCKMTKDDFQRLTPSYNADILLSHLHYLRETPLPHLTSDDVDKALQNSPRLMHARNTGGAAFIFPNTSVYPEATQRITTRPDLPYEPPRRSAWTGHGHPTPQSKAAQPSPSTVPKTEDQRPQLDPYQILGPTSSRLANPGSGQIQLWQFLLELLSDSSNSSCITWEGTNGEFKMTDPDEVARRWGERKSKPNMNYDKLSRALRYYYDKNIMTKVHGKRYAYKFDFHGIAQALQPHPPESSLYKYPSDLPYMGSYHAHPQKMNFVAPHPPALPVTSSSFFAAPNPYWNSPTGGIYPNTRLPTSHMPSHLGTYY
In short: as §1

ELF1 = ELF1 (Homo sapiens, UniProt P32519 1-619); conditions: protein: recombinant; tags: N-terminal GST; dsDNA, one strand shown
ELF1, sequence (P32519 whole entry): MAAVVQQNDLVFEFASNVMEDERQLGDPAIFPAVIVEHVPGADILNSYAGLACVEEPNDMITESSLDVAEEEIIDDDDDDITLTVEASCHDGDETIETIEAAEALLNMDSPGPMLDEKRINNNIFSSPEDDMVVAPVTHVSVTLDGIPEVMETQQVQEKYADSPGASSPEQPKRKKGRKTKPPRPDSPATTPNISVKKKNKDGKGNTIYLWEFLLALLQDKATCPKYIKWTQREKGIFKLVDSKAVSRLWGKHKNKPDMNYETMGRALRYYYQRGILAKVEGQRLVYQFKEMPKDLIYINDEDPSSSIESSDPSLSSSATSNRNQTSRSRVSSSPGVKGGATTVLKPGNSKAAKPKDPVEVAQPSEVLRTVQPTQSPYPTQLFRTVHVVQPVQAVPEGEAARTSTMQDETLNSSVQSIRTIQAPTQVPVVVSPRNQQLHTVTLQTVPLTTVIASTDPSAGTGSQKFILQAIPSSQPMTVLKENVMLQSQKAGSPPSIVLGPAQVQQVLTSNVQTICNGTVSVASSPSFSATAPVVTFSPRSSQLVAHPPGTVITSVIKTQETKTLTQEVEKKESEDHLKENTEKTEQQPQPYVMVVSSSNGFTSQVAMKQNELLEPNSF
In short: as §1

EHF = target: T5, EHF (Homo sapiens, UniProt Q9NZC4 1-300); conditions: protein: recombinant; tags: N-terminal GST; dsDNA, one strand shown
T5 sequence: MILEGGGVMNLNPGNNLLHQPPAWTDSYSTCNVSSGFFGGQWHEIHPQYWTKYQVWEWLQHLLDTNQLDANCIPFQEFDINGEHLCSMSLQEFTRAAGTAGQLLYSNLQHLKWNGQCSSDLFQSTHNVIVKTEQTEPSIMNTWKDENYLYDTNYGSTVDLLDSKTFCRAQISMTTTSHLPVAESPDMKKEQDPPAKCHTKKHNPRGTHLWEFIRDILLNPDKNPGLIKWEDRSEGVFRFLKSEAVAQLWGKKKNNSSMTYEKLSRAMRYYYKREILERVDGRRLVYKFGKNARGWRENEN
In short: as §1

SPI1 = SPI1 (Homo sapiens, UniProt P17947 1-270); conditions: protein: recombinant; tags: N-terminal GST; dsDNA, one strand shown
In short: as §1

SPIB = SPIB (Homo sapiens, UniProt Q01892 1-262); conditions: protein: recombinant; tags: N-terminal GST; dsDNA, one strand shown
SPIB, sequence (Q01892 whole entry): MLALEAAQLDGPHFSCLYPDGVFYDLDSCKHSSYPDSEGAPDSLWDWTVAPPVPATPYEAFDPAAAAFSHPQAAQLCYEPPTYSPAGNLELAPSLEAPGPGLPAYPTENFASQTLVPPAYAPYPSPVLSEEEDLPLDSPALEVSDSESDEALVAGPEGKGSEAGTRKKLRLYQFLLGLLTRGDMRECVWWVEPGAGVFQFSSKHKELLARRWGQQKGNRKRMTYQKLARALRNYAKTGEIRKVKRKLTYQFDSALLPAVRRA
In short: as §1

ELK3 = target: T6, ELK3 (Homo sapiens, UniProt P41970 1-407); conditions: protein: recombinant; tags: N-terminal GST; dsDNA, one strand shown
T6 sequence: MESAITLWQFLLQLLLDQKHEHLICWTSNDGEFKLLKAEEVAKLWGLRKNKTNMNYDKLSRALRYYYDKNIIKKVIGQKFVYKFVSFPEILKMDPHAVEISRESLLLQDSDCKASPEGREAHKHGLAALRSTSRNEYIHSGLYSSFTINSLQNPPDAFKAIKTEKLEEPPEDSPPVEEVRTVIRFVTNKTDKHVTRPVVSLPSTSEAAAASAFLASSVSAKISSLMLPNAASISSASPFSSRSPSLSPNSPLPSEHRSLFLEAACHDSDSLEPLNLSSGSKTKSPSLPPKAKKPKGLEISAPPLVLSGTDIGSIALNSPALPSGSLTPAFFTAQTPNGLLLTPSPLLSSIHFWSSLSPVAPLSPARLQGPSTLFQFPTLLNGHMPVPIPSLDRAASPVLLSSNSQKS
In short: as §1

FEV = target: T7, FEV (Homo sapiens, UniProt Q99581 1-238); conditions: protein: recombinant; tags: N-terminal GST; dsDNA, one strand shown
T7 sequence: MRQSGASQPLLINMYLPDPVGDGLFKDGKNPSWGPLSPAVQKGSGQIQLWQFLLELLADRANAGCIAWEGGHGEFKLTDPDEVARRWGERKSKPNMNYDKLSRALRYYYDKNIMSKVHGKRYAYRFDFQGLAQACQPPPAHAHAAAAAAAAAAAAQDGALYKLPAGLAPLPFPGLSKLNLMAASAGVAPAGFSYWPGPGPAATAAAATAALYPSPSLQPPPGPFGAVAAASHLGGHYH
In short: as §1

ETV5 = ETV5 (Homo sapiens, UniProt P41161 1-510); conditions: protein: recombinant; tags: N-terminal GST; dsDNA, one strand shown
ETV5, sequence (P41161 whole entry): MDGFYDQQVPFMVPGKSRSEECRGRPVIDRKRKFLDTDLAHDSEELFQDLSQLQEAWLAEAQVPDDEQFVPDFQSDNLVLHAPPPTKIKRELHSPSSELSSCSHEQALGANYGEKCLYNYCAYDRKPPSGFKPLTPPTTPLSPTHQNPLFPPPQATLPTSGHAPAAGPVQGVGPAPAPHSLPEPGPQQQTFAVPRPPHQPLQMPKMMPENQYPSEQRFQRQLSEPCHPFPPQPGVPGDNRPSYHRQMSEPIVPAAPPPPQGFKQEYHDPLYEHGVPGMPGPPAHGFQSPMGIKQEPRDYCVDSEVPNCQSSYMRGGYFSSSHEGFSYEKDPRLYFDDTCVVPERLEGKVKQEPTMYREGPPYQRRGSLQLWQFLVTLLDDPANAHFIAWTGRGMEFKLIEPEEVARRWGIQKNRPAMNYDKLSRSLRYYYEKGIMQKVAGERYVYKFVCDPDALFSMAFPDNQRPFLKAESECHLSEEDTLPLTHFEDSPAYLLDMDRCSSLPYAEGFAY
In short: as §1

HSF1 = HSF1 (Homo sapiens, UniProt Q00613 1-529); conditions: protein: recombinant; tags: N-terminal GST; chain copies: 3; dsDNA, one strand shown
HSF1, sequence (Q00613 whole entry): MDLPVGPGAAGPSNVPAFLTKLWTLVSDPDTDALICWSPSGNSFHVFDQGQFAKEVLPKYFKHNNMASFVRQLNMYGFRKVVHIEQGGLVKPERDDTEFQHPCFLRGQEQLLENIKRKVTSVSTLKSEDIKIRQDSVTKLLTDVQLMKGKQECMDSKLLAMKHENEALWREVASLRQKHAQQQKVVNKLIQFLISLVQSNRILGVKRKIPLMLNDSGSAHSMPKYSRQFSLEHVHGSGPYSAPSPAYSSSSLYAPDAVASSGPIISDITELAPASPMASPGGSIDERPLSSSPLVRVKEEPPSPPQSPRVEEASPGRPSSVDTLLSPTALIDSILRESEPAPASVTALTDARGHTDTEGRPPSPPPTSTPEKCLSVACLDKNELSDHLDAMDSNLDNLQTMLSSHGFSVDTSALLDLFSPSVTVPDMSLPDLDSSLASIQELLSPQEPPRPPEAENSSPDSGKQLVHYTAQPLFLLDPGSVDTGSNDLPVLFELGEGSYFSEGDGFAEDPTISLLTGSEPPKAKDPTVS
In short: as §1

SPIC = target: T8, SPIC (Homo sapiens, UniProt Q8N5J4 1-248); conditions: protein: recombinant; tags: N-terminal GST; dsDNA, one strand shown
T8 sequence: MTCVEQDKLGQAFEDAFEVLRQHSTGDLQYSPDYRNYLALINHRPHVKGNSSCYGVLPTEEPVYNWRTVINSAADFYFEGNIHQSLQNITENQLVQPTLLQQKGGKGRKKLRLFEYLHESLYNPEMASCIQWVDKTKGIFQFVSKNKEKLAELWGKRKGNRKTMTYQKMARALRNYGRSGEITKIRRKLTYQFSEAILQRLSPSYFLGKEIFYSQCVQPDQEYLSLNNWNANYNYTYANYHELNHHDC
In short: as §1

ELF4 = ELF4 (Homo sapiens, UniProt Q99607 1-663); conditions: protein: recombinant; tags: N-terminal GST; dsDNA, one strand shown
ELF4, sequence (Q99607 whole entry): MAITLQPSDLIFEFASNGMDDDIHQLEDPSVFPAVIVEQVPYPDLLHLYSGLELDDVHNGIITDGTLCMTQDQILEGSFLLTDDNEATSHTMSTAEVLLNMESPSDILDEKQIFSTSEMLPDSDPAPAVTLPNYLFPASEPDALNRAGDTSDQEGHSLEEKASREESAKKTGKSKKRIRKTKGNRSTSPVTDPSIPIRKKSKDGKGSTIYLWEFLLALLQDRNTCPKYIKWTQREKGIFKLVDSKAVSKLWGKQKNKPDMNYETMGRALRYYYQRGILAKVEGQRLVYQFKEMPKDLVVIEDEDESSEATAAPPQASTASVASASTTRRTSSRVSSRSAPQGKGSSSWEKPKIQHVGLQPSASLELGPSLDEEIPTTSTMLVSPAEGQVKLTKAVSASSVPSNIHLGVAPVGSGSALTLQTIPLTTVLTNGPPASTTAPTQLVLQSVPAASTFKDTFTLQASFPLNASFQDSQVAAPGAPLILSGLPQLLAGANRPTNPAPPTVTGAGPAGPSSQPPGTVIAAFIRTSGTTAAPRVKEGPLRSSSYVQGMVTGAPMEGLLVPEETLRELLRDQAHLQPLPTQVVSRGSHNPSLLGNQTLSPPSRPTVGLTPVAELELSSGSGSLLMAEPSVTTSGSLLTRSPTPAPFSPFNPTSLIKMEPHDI
In short: as §1

ELK4 = target: T9, ELK4 (Homo sapiens, UniProt P28324-2 1-405); conditions: protein: recombinant; tags: N-terminal GST; dsDNA, one strand shown
T9 sequence: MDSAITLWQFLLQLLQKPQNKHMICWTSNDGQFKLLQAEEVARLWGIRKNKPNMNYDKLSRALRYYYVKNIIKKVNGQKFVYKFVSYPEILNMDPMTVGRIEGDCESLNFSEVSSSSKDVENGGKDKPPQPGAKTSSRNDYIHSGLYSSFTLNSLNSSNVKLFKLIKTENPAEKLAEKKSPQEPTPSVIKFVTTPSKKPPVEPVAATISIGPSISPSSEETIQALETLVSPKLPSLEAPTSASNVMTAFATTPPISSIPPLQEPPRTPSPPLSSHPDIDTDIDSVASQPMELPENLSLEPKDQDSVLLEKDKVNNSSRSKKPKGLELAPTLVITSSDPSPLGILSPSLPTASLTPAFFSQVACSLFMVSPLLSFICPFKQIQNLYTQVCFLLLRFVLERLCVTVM
In short: as §1

ETV2 = target: T10, ETV2 (Homo sapiens, UniProt O00321 1-342); conditions: protein: recombinant; tags: N-terminal GST; dsDNA, one strand shown
T10 sequence: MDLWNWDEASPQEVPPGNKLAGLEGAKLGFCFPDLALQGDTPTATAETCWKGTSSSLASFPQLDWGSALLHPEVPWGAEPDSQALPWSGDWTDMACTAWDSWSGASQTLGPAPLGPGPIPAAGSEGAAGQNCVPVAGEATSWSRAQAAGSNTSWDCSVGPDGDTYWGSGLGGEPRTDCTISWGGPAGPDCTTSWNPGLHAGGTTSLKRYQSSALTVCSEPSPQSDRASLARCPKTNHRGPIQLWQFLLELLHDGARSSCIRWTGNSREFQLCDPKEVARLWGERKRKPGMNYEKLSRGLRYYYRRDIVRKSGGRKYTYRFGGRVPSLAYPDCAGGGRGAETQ
In short: as §1

ELF3 = target: T11, ELF3 (Homo sapiens, UniProt P78545 1-371); conditions: protein: recombinant; tags: N-terminal GST; dsDNA, one strand shown
T11 sequence: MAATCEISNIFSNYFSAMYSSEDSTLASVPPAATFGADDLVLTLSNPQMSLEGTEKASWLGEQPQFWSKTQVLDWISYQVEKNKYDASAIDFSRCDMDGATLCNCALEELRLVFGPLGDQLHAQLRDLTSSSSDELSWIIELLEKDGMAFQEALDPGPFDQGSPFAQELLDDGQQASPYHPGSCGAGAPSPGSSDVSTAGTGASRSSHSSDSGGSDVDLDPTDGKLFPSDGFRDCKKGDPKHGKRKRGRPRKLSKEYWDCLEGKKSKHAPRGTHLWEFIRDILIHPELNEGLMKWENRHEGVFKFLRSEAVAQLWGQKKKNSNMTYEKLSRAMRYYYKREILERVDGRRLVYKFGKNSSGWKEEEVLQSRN
In short: as §1

CRX = CRX (Homo sapiens, UniProt O43186 1-299); conditions: protein: recombinant; tags: N-terminal GST; dsDNA, one strand shown
CRX, sequence (O43186 whole entry): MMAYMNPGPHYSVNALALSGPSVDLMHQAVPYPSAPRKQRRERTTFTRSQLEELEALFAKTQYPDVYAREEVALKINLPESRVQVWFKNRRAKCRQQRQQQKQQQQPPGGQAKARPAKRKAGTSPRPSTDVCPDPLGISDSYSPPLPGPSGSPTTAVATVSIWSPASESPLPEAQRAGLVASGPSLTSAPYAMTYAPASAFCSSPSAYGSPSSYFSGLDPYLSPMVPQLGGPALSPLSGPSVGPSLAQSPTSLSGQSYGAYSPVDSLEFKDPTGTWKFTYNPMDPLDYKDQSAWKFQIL
In short: as §1

ETV1 = ETV1 (Homo sapiens, UniProt P50549 1-477); conditions: protein: recombinant; tags: N-terminal GST; dsDNA, one strand shown
ETV1, sequence (P50549 whole entry): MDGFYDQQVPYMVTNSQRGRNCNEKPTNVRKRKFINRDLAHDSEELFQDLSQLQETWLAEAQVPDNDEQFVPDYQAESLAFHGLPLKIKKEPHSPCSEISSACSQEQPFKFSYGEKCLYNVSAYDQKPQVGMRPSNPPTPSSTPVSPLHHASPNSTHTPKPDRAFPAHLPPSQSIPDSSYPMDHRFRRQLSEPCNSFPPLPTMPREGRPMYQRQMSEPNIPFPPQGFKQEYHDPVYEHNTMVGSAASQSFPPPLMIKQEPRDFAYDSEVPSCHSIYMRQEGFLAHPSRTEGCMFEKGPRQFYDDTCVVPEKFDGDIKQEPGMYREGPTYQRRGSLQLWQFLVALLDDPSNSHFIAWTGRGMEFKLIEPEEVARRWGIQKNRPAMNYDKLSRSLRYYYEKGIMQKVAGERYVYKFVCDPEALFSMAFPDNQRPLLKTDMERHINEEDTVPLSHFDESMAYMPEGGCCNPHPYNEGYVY
In short: as §1

Sequence: TCCGGC
- binding signal (FLI1): 2.29 fold enrichment (6-mer frequency, TF over GST control)
- binding signal (ELK1): 2.4 fold enrichment (6-mer frequency, TF over GST control)
- binding signal (GABPA): 2.12 fold enrichment (6-mer frequency, TF over GST control)
- binding signal (ERG): 2.58 fold enrichment (6-mer frequency, TF over GST control)
- binding signal (ELF1): 2 fold enrichment (6-mer frequency, TF over GST control)
- binding signal (EHF): 2.18 fold enrichment (6-mer frequency, TF over GST control)
- binding signal (SPI1): 2.19 fold enrichment (6-mer frequency, TF over GST control)
- binding signal (SPIB): 2.42 fold enrichment (6-mer frequency, TF over GST control)
- binding signal (ELK3): 2.45 fold enrichment (6-mer frequency, TF over GST control)
- binding signal (FEV): 3.33 fold enrichment (6-mer frequency, TF over GST control)
- binding signal (ETV5): 2.4 fold enrichment (6-mer frequency, TF over GST control)
- binding signal (HSF1): 1.17 fold enrichment (6-mer frequency, TF over GST control)
- binding signal (SPIC): 2.2 fold enrichment (6-mer frequency, TF over GST control)
- binding signal (ELF4): 1.95 fold enrichment (6-mer frequency, TF over GST control)
- binding signal (ELK4): 2.03 fold enrichment (6-mer frequency, TF over GST control)
- binding signal (ETV2): 2.4 fold enrichment (6-mer frequency, TF over GST control)
- binding signal (ELF3): 1.97 fold enrichment (6-mer frequency, TF over GST control)
- binding signal (CRX): 1.1 fold enrichment (6-mer frequency, TF over GST control)
- binding signal (ETV1): 2.31 fold enrichment (6-mer frequency, TF over GST control)

Reference: paper PMC7862700, “An all-to-all approach to the identification of sequence-specific readers for epigenetic DNA modifications on cytosine”
